Source: PubChem BioAssay
Rows were chosen to be rich in hits. Some 21% of all compounds tested hit in one or more screens of this group.
HCMV antiviral: qHTS Assay for inhibitors of the human cytomegalovirus (HCMV); AID 1259415, 2018; HFF cells, HCMV-luciferase reporter, 72 h; active compounds read low; 4.5% of 410,000 active; activity change, negative = inhibition, % at 57.5 µM; in the data active = activity change below about -60%; inconclusive = no clear call, values can overlap the other calls; inactive = above about -39%
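HFF cells seeded 16 h at 37C, treated with compounds, infected with luciferase-reporter HCMV at MOI 1 PFU/cell; luciferase read at 72 h post infection, normalized to buffer-only and Salinomycin controls.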
Shiga inhibitor: A qHTS for Small Molecule Inhibitors of Shiga Toxin; Vero cells, Shiga toxin protein synthesis inhibition reporter; inhibition, % at 38.7 µM; 9.2% of 290,000 active; in the data active = inhibition mostly above about 28%, no sharp cut-off; inactive = mostly below about 43%
Pf growth 96h: Primary qHTS for delayed death inhibitors of the malarial parasite plastid, 96 hour incubation; P. falciparum luciferase reporter growth, 96 h; Potency, µM (highest dose often 28.7 µM), actives largely listed as inhibitors; 6.9% of 320,000 active; AID 504834, 2011
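Cell-based qHTS: luciferase-tagged P. falciparum in erythrocytes (2% hematocrit, 0.05% parasitemia final) incubated with compounds for 96 hours, 37 C, 5% CO2; luciferase detection reagent then added and luminescence measured.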
HCV inh: qHTS Assay for Inhibitors of Hepatitis C Virus (HCV); AID 651820, 2012; Huh7.5.1 HCVcc-Cre infection, luciferase reporter, 44 h; 3.4% of 340,000 active; Potency, µM (highest dose often 41.8 µM), most hits filed as inhibitors
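Whole-lifecycle infectious HCVcc-Cre system; cells 1,000/well, compound then virus (~0.5 moi) added 4 h after plating, 44 h culture. Luciferase read 15 sec following 15 min substrate incubation, room temp.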
CHX counter: Cycloheximide Counterscreen for Small Molecule Inhibitors of Shiga Toxin; cell reporter, cycloheximide protein synthesis inhibition counterscreen; max response, %; 12% of 300,000 active; AID 2314, 2010; in the data active = max response mostly above about 13%, no sharp cut-off; inactive = mostly below about 14%; note: read at 38.3 µM for the half of the compounds with a filed dose
Pf growth 48h: Primary qHTS for delayed death inhibitors of the malarial parasite plastid, 48 hour incubation; 5.9% of 310,000 active; Potency, µM (top dose mostly 28.7 µM), hits mostly inhibitors; P. falciparum luciferase growth in erythrocytes, 48 h
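Luciferase-expressing parasites in RBCs, 2% Hct / 0.1% parasitemia final; RPMI 1640 + 0.5% Albumax; 37 C, 5% CO2, one generation; luminescence read-out, lower signal = inhibition.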
Numbers stand for hits; 0 = inactive; ? = inconclusive; - = no result shown; + = active, no number; ! = not active in a repeat. Unless noted, calls come from the whole dose curve; as a rule, active = well fitted inhibition curve with a large enough effect; inconclusive = small, poorly fitted or top-dose-only effect, or another doubt; inactive = no such curve, though single readings can be large or run the other way.

SMILES	HCMV antiviral	Shiga inhibitor	Pf growth 96h	HCV inh	CHX counter	Pf growth 48h
O=C(C1CCN(c2ncnc3c2nc2n3CCCCC2)CC1)N1CCN(c2cccc(Cl)c2)CC1	-91	0	0	?	0	0
CCN(CC)CCCN(C(C)=O)c1nc(-c2cc(OC)ccc2OC)cs1	?	0	0	6.3µM	0	?
Cc1cc(C(=O)c2ccc(C(C)(C)C)cc2)c(NC(=O)CCl)s1	-65	0	0	?	0	0
O=C(NCc1ccc2c(c1)OCO2)C(=O)NCC1OCCCN1S(=O)(=O)c1cc(F)ccc1F (stereo not drawn)	0	0	0	-	0	0
Cc1cccc(N2CCN(CC(=O)N(C3CCCC3)C3CCS(=O)(=O)C3)CC2)c1C (stereo not drawn)	0	-	?	0	-	10µM
Cn1c(=O)c2c(ncn2CCOc2ccc(Br)cc2)n(C)c1=O	?	0	0	10µM	0	0
CSCCC(NC(=O)CCC(=O)OCC(=O)[C@@]1(O)CCC2[C@@H]3CCC4=CC(=O)C=C[C@]4(C)C3[C@@H](O)C[C@@]21C)C(=O)O (stereo partly drawn)	0	0	?	0	0	5.2µM
Clc1ccc(-c2cccc3nccn23)c(Cl)c1	0	-	-	-	-	-
O=[N+]([O-])c1ccc(N=Nc2ccc(O)c3ccccc23)cc1	-	-	-	10µM	-	-
CCOc1cccc(Nc2ccc([N+](=O)[O-])cn2)c1	0	-	0	?	29.1	0
Cc1cc(C)c(S(=O)(=O)N(CC(=O)N2CCOCC2)C2CCCCC2)c(C)c1	0	0	?	0	0	?
Cn1ncc(Cl)c(Oc2ccccc2)c1=O	0	0	0	0	0	0
Cc1cc(=O)c2c(ccc3c(=O)cc(C)[nH]c32)[nH]1	0	-	-	-	-	-
Cc1nc(NC(=O)c2ccc3c(c2)OCO3)ccc1Br	0	55	0	0	46	0
COc1ccc(Cl)cc1-c1nc(SCC(=O)N(C)C2CCS(=O)(=O)C2)n[nH]1 (stereo not drawn)	0	-	-	0	-	-
O=C1C(c2ccnc3ccccc23)=C(O)c2ccccc21	0	+	?	0	47.0	0
CC1CCC(NC(=O)COC(=O)c2n[nH]c(=O)c3ccccc23)CC1 (stereo not drawn)	0	-	0	0	-	0
CC(=O)Nc1cccc(-c2ccnc3c2CC(C)(C(=O)Nc2ccc(Cl)cc2)O3)c1 (stereo not drawn)	0	-	-	-	-	-
NC(=O)C1CCN(c2nc(-c3ccccc3Br)cs2)CC1	-73.7	-	?	-	-	?
CN1CCC(N(C)S(=O)(=O)c2ccc(NC(=O)c3ccc(S(=O)(=O)N(C)C)cc3)cc2)CC1	0	-	-	?	-	-
Oc1ccc(/C=N/Nc2nc(-c3ccc(Cl)cc3)cc(C(F)(F)F)n2)cc1	-77	0	?	13µM	0	?
CCOC(=O)C(=Cc1c[nH]c2ccc(S(=O)(=O)N(C)C)cc12)C(=O)OCC	0	0	?	0	0	?
CSc1ncccc1C(=O)OCC(=O)NC1CCCCC1	0	-	0	0	-	0
CC(=O)Nc1ccc(S(=O)(=O)N(C)CC(=O)OCC(=O)NCc2ccco2)cc1	0	-	0	0	-	0
CSC(=Nc1ccccc1)c1c(O)n(C)c(=O)n(C)c1=O	0	0	-	0	0	0
SMILES	HCMV antiviral	Shiga inhibitor	Pf growth 96h	HCV inh	CHX counter	Pf growth 48h
O=c1oc(Nc2cccc(F)c2)nc2ccccc12	0	105	0	0	18	0
COCC(=O)N[C@@H]1c2ccccc2CC[C@@H]1OCc1ccccc1	0	-	-	0	-	-
CC(C)NC(=O)CCc1nc2cccnc2n1-c1ccccc1	0	0	0	0	0	0
O=c1cc(-c2ccccc2)c2ccc(O)c(CN3CCCCC3)c2o1	0	0	0	0	0	10.4µM
CC1CC(C)CN(CCCNC(=O)CCNC(=O)Cn2ccc3ccccc3c2=O)C1 (stereo not drawn)	0	0	5.2µM	0	0	-
CC1(C)CC(=O)C(C=NCc2ccc3c(c2)OCO3)=C(O)C1	0	0	0	0	+	0
COCCCNc1nc2c(c(=O)n(C)c(=O)n2C)n1Cc1ccccc1	0	-	-	-	-	-
COc1ccc(-c2noc(-c3ccccc3C(=O)Nc3cccnc3)n2)cc1	0	0	0	10µM	0	?
COc1ccc(OCCOc2ccc(S(=O)(=O)N3CCCC3)cc2C(N)=O)cc1	0	-	3.7µM	?	-	0
Cc1cccc(C(=O)O/N=C(\N)c2ccc(Cl)cc2)c1	0	71	0	0	56	0
CC(=O)Nc1cc2nc(C)n(Cc3ccccc3)c2nc1C	0	0	?	0	0	-
O=[N+]([O-])c1ccc2nc(CCCO)[nH]c2c1	0	0	?	0	0	0
O=C(NCc1ccc(N2CCCC2=O)cc1)c1cnccn1	0	0	?	0	0	-
CC1(C)C(=O)CC[C@@]2(C)C1=CCC1C2CC[C@]2(C)C(=O)CCC12 (stereo partly drawn)	0	-	-	0	-	-
CNS(=O)(=O)c1cn(CC(=O)NCc2ccc(N(C)C)cc2)cc1S(=O)(=O)NC	0	0	0	0	0	0
CC(C)(C)n1nnnc1C(c1ccccc1)N1CCN(C(=O)C2CCCO2)CC1 (stereo not drawn)	0	-	-	-	-	-
Cc1ccc(C(=O)Nc2cc3c(cc2Cl)OCCCO3)cc1	0	65	0	0	50	0
COc1ccccc1N1CCN(CCCCN2C(=O)C3CCCN3C2=O)CC1 (stereo not drawn)	0	-	-	0	-	-
CCN(CC(=O)NCc1cccs1)C(=O)COc1cccc(C(F)(F)F)c1	0	-	?	0	-	?
Cc1nc(N2CCN(C)CC2)c2sc(=S)n(C)c2n1	-	0	9.3µM	?	0	-
O=C(O)Cc1ccc(C(=O)CSc2ccccc2)s1	0	0	0	0	0	0
Oc1ccc(-c2csc(Nc3ncccn3)n2)c(O)c1	0	88	0	0	59	0
Cc1ccc(CSC2=Nc3ccccc3C3=NC(CC(=O)NC4CCCCC4)C(=O)N23)cc1 (stereo not drawn)	0	-	-	-	-	-
Cc1ccc(NC(=O)C(NCc2ccccn2)c2ccccc2)cc1 (stereo not drawn)	0	101	?	0	37	?
C=CC[C@@H](CC(=O)N(CCO)Cc1ccccc1)C(=O)NC[C@@H](OC(=O)[C@@H](CC=C)CC(=O)OC(C)(C)C)c1ccccc1	0	-	-	10µM	-	-
Cc1cc(C)cc(-n2nnc(-c3nsc(NC(=O)c4ccccc4Cl)n3)c2C)c1	0	-	-	-	-	-
